Assays:
Assay in all cases: DAPPL (digital affinity profiling via proximity ligation, sequencing); 10 mM Tris-HCl pH 7.5, 50 mM NaCl, 1 mM DTT, 4% glycerol, room temperature, 30 min; GST-TFs on glutathione beads, 16-mer random dsDNA library, 0.1% formaldehyde crosslink after washing; high values mean tight binding
Settings in all cases: protein: recombinant; tags: N-terminal GST; dsDNA, one strand shown
FLI1 = biological target: T1, FLI1 (Homo sapiens, UniProt Q01543 1-452)
T1 sequence: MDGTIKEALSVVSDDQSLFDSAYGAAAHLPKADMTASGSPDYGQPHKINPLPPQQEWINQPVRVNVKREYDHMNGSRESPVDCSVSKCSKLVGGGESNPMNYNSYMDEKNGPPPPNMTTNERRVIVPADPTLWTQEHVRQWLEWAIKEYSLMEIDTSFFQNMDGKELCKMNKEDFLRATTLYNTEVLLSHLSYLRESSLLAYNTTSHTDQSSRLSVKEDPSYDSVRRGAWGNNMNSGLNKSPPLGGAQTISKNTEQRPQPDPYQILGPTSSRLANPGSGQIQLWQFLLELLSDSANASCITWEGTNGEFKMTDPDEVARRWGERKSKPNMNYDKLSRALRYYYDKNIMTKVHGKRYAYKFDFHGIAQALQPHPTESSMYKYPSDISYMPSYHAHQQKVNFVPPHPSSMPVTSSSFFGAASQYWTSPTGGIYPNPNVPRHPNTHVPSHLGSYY
Procedure, shortened: (§1)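 Binding signal is defined as a hexamer's read frequency for one factor over its frequency for the tag-only sample. To obtain reads, GST-fused human transcription factors were expressed in yeast, captured on glutathione beads, barcoded with DNA and pooled with that sample. Pools met 200 nmole of a 16-mer random double-stranded DNA library in Tris/NaCl/DTT/glycerol buffer for 30 min at room temperature before washing, 0.1% formaldehyde crosslinking, proximity ligation (BsaI/T4 ligase, 1 h, 37 °C), PCR and Illumina NextSeq500 sequencing.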

ELK1 = biological target: T2, ELK1 (Homo sapiens, UniProt P19419 1-428)
T2 sequence: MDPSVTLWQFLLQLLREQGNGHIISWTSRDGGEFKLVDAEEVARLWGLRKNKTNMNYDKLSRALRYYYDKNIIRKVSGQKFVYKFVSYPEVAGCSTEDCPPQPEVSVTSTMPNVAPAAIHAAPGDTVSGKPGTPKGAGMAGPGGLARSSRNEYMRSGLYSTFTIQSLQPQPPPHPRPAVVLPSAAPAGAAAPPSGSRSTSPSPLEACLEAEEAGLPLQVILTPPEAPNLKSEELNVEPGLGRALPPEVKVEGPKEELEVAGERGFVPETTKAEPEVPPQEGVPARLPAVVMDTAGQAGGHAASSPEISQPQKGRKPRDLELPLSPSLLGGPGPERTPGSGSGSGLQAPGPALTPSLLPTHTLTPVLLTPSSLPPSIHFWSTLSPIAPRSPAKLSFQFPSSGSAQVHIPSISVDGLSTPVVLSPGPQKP
Procedure, shortened: as §1

GABPA = biological target: T3, GABPA (Homo sapiens, UniProt Q06546 1-454)
T3 sequence: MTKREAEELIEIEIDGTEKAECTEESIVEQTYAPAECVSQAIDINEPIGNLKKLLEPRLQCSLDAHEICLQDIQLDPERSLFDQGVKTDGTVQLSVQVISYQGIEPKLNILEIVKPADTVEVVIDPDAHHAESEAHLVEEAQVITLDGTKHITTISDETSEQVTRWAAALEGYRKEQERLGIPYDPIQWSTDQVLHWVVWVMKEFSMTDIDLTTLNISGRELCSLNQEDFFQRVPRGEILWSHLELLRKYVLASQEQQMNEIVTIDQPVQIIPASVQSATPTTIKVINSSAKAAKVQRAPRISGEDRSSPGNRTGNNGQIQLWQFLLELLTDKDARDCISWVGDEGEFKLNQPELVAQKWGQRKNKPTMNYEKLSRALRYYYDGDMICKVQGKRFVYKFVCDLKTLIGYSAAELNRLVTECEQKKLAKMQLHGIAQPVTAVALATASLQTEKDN
Procedure, shortened: as §1

ERG = biological target: T4, ERG (Homo sapiens, UniProt P11308 1-479)
T4 sequence: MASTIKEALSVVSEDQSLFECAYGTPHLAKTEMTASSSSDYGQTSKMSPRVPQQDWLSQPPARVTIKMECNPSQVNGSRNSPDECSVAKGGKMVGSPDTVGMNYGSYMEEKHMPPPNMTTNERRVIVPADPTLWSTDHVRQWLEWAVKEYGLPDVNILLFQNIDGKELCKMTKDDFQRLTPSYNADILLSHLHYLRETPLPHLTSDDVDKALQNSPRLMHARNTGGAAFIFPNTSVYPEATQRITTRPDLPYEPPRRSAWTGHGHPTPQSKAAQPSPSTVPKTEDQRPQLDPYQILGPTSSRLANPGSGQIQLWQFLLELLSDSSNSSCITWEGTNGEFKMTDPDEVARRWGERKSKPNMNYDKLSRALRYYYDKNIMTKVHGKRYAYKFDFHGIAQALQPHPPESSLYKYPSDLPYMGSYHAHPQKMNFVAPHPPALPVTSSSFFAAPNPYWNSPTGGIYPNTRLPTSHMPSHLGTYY
Procedure, shortened: as §1

ELF1 = ELF1 (Homo sapiens, UniProt P32519 1-619)
Procedure, shortened: as §1

EHF = biological target: T5, EHF (Homo sapiens, UniProt Q9NZC4 1-300)
T5 sequence: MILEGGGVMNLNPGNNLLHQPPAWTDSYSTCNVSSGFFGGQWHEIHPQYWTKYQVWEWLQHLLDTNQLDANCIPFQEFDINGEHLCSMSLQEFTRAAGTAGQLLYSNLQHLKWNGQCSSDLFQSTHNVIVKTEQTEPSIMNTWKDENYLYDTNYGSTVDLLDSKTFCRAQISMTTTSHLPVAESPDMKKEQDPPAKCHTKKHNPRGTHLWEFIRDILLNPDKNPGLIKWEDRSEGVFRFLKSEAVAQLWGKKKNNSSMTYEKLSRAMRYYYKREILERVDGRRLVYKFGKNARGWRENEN
Procedure, shortened: as §1

ELK3 = biological target: T6, ELK3 (Homo sapiens, UniProt P41970 1-407)
T6 sequence: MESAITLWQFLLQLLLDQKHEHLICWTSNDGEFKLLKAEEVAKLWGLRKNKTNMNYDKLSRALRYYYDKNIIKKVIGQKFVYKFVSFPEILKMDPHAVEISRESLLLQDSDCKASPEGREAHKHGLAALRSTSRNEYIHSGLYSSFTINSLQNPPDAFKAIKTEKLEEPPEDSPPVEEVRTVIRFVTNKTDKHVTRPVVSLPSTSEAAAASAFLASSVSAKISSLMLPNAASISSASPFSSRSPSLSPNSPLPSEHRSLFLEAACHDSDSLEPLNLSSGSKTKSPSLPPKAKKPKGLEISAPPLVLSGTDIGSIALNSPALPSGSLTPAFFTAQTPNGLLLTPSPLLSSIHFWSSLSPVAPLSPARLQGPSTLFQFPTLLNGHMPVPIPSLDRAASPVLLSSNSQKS
Procedure, shortened: as §1

SPIB = SPIB (Homo sapiens, UniProt Q01892 1-262)
Procedure, shortened: as §1

SPI1 = SPI1 (Homo sapiens, UniProt P17947 1-270)
Procedure, shortened: as §1

ELF1, sequence (P32519 whole entry): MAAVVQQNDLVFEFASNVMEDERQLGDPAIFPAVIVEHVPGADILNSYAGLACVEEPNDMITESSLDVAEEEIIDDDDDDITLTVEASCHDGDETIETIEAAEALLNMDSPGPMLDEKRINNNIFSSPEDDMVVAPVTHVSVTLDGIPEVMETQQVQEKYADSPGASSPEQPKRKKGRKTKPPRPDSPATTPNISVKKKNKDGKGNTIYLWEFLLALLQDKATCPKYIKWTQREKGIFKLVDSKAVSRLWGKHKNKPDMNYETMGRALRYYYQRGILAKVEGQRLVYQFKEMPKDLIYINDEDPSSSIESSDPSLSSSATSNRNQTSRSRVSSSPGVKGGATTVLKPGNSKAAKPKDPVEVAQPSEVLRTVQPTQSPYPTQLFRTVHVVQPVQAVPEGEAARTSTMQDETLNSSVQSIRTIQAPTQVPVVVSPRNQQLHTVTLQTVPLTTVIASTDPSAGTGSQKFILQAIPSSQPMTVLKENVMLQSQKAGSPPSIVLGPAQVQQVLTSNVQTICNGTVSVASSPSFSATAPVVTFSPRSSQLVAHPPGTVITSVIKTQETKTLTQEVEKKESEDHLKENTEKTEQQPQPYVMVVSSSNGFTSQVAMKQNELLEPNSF
SPIB, sequence (Q01892 whole entry): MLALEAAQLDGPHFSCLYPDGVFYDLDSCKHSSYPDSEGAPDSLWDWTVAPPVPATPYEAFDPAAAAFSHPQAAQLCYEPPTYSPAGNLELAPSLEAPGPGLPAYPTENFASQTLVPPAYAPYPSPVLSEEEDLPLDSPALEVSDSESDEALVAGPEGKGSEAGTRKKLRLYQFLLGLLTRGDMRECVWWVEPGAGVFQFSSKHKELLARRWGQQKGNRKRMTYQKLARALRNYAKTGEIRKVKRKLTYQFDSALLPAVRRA

| Sequence | binding signal (FLI1) | binding signal (ELK1) | binding signal (GABPA) | binding signal (ERG) | binding signal (ELF1) | binding signal (EHF) | binding signal (ELK3) | binding signal (SPIB) | binding signal (SPI1) |
| --- | --- | --- | --- | --- | --- | --- | --- | --- | --- |
| AACGTA | 1.06 fold enrichment (6-mer frequency, TF over GST control) | 1.05 fold enrichment (6-mer frequency, TF over GST control) | 1.02 fold enrichment (6-mer frequency, TF over GST control) | 1.04 fold enrichment (6-mer frequency, TF over GST control) | 1.02 fold enrichment (6-mer frequency, TF over GST control) | 1.01 fold enrichment (6-mer frequency, TF over GST control) | 1.11 fold enrichment (6-mer frequency, TF over GST control) |  |  |
| TCAAGG | 1.05 fold enrichment (6-mer frequency, TF over GST control) | 1.05 fold enrichment (6-mer frequency, TF over GST control) | 1.05 fold enrichment (6-mer frequency, TF over GST control) | 1.1 fold enrichment (6-mer frequency, TF over GST control) | 1.07 fold enrichment (6-mer frequency, TF over GST control) | 1.09 fold enrichment (6-mer frequency, TF over GST control) | 1.19 fold enrichment (6-mer frequency, TF over GST control) | 1.04 fold enrichment (6-mer frequency, TF over GST control) |  |
| TGACTG | 1.13 fold enrichment (6-mer frequency, TF over GST control) | 1.09 fold enrichment (6-mer frequency, TF over GST control) | 1.16 fold enrichment (6-mer frequency, TF over GST control) | 1.01 fold enrichment (6-mer frequency, TF over GST control) | 1.05 fold enrichment (6-mer frequency, TF over GST control) |  |  | 1.11 fold enrichment (6-mer frequency, TF over GST control) | 1.1 fold enrichment (6-mer frequency, TF over GST control) |
| CGACGA | 1.19 fold enrichment (6-mer frequency, TF over GST control) | 1.03 fold enrichment (6-mer frequency, TF over GST control) | 1.11 fold enrichment (6-mer frequency, TF over GST control) | 1.18 fold enrichment (6-mer frequency, TF over GST control) | 1.09 fold enrichment (6-mer frequency, TF over GST control) | 1.14 fold enrichment (6-mer frequency, TF over GST control) | 1.2 fold enrichment (6-mer frequency, TF over GST control) | 1.2 fold enrichment (6-mer frequency, TF over GST control) |  |
| GGGCTA | 1.1 fold enrichment (6-mer frequency, TF over GST control) | 1.05 fold enrichment (6-mer frequency, TF over GST control) | 1.08 fold enrichment (6-mer frequency, TF over GST control) | 1.16 fold enrichment (6-mer frequency, TF over GST control) | 1.16 fold enrichment (6-mer frequency, TF over GST control) | 1.18 fold enrichment (6-mer frequency, TF over GST control) | 1.06 fold enrichment (6-mer frequency, TF over GST control) | 1.15 fold enrichment (6-mer frequency, TF over GST control) |  |
| GTAATG | 1.07 fold enrichment (6-mer frequency, TF over GST control) | 1.07 fold enrichment (6-mer frequency, TF over GST control) | 1.16 fold enrichment (6-mer frequency, TF over GST control) | 1.05 fold enrichment (6-mer frequency, TF over GST control) | 1.11 fold enrichment (6-mer frequency, TF over GST control) | 1.12 fold enrichment (6-mer frequency, TF over GST control) | 1.03 fold enrichment (6-mer frequency, TF over GST control) | 1.06 fold enrichment (6-mer frequency, TF over GST control) |  |
| CACCGA | 1.01 fold enrichment (6-mer frequency, TF over GST control) | 1.01 fold enrichment (6-mer frequency, TF over GST control) | 1.08 fold enrichment (6-mer frequency, TF over GST control) | 1.08 fold enrichment (6-mer frequency, TF over GST control) | 1.11 fold enrichment (6-mer frequency, TF over GST control) | 1.08 fold enrichment (6-mer frequency, TF over GST control) | 1 fold enrichment (6-mer frequency, TF over GST control) |  |  |
| GCACGA | 1.14 fold enrichment (6-mer frequency, TF over GST control) | 1.02 fold enrichment (6-mer frequency, TF over GST control) | 1.23 fold enrichment (6-mer frequency, TF over GST control) | 1.02 fold enrichment (6-mer frequency, TF over GST control) | 1.05 fold enrichment (6-mer frequency, TF over GST control) | 1.09 fold enrichment (6-mer frequency, TF over GST control) | 1 fold enrichment (6-mer frequency, TF over GST control) | 1.08 fold enrichment (6-mer frequency, TF over GST control) |  |
| TCGAAT | 1 fold enrichment (6-mer frequency, TF over GST control) | 1.09 fold enrichment (6-mer frequency, TF over GST control) | 1.12 fold enrichment (6-mer frequency, TF over GST control) | 1.08 fold enrichment (6-mer frequency, TF over GST control) | 1.11 fold enrichment (6-mer frequency, TF over GST control) | 1.02 fold enrichment (6-mer frequency, TF over GST control) | 1.15 fold enrichment (6-mer frequency, TF over GST control) | 1.07 fold enrichment (6-mer frequency, TF over GST control) |  |
| ACCCTG | 1.05 fold enrichment (6-mer frequency, TF over GST control) | 1.09 fold enrichment (6-mer frequency, TF over GST control) | 1.06 fold enrichment (6-mer frequency, TF over GST control) | 1.05 fold enrichment (6-mer frequency, TF over GST control) | 1.13 fold enrichment (6-mer frequency, TF over GST control) |  | 1.24 fold enrichment (6-mer frequency, TF over GST control) | 1.09 fold enrichment (6-mer frequency, TF over GST control) | 1.05 fold enrichment (6-mer frequency, TF over GST control) |
| TACCTG | 1.13 fold enrichment (6-mer frequency, TF over GST control) | 1.21 fold enrichment (6-mer frequency, TF over GST control) | 1.12 fold enrichment (6-mer frequency, TF over GST control) | 1.17 fold enrichment (6-mer frequency, TF over GST control) | 1.09 fold enrichment (6-mer frequency, TF over GST control) | 1.16 fold enrichment (6-mer frequency, TF over GST control) | 1.15 fold enrichment (6-mer frequency, TF over GST control) | 1.25 fold enrichment (6-mer frequency, TF over GST control) |  |
| CGGTAT | 1.08 fold enrichment (6-mer frequency, TF over GST control) | 1.12 fold enrichment (6-mer frequency, TF over GST control) | 1.01 fold enrichment (6-mer frequency, TF over GST control) | 1.13 fold enrichment (6-mer frequency, TF over GST control) | 1.1 fold enrichment (6-mer frequency, TF over GST control) | 1.08 fold enrichment (6-mer frequency, TF over GST control) | 1.01 fold enrichment (6-mer frequency, TF over GST control) | 1.07 fold enrichment (6-mer frequency, TF over GST control) |  |
| GAATAC | 1.1 fold enrichment (6-mer frequency, TF over GST control) | 1.1 fold enrichment (6-mer frequency, TF over GST control) | 1.11 fold enrichment (6-mer frequency, TF over GST control) |  | 1.08 fold enrichment (6-mer frequency, TF over GST control) |  |  |  |  |
| CTCAGG | 1.08 fold enrichment (6-mer frequency, TF over GST control) | 1.13 fold enrichment (6-mer frequency, TF over GST control) | 1.02 fold enrichment (6-mer frequency, TF over GST control) | 1.1 fold enrichment (6-mer frequency, TF over GST control) | 1.08 fold enrichment (6-mer frequency, TF over GST control) |  | 1.07 fold enrichment (6-mer frequency, TF over GST control) | 1.11 fold enrichment (6-mer frequency, TF over GST control) |  |
| TGGTTA | 1.17 fold enrichment (6-mer frequency, TF over GST control) | 1.08 fold enrichment (6-mer frequency, TF over GST control) | 1.09 fold enrichment (6-mer frequency, TF over GST control) | 1.13 fold enrichment (6-mer frequency, TF over GST control) | 1.1 fold enrichment (6-mer frequency, TF over GST control) |  | 1.13 fold enrichment (6-mer frequency, TF over GST control) | 1.12 fold enrichment (6-mer frequency, TF over GST control) | 1.15 fold enrichment (6-mer frequency, TF over GST control) |
